HT1080NT lethal – qHTS for induction of synthetic lethality in tumor cells producing 2HG: qHTS for the HT-1080-NT fibrosarcoma cell line; HT-1080-NT fibrosarcoma viability, CellTiter-Glo ATP luminescence, 48 h; Potency, µM (top dose mostly 46.1 µM), without a hit: top-dose activity, negative = less viability, hits mostly cytotoxic; hit rate 1.6% among 360,000;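 note: NT is the 2HG producing partner of a matched IDH1 knockdown line; 0% = DMSO-treated cells and -100% = media-only wells without cells; nearly all actives have a fitted effect of over 55% in size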
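Luminescent CellTiter-Glo readout after 48 hours of compound exposure at 37 degrees C defined viability of HT-1080-NT cells. Activity was normalized to DMSO wells and cell-free media wells; concentration-response curves were fitted and assigned curve classes.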
TDP1 cell noCPT – qHTS for Inhibitors of human tyrosyl-DNA phosphodiesterase 1 (TDP1): qHTS in cells in absence of CPT | DT40 Tdp1-/- hTDP1 cells, no CPT, ATP luminescence, 48 h | Potency, µM (titrated, usually from 46.2 µM), for the others: at the highest dose activity change, negative = growth inhibition, hits mostly inhibitors | hit rate 15% among 420,000; note: % is set by controls: 0 for no effect and ±100 for the full control effect; nearly all actives have a fitted effect of over 55% in size
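Chicken DT40 Tdp1-/- cells complemented with human TDP1, screened without camptothecin (DMSO vehicle only), 400 cells/well. Compounds pin-transferred, cells incubated at 37 °C for at least 48 hr. Growth read as ATP-dependent luminescence (CellTiter-Glo, 30 min at RT).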
DT40 TDP1 CPT – qHTS for Inhibitors of human tyrosyl-DNA phosphodiesterase 1 (TDP1): qHTS in cells in presence of CPT. hit rate 12% among 420,000. AID 686979, 2013. Potency, µM (series often up to 46.2 µM), inactives show top-dose activity change, negative = growth inhibition, hits mostly inhibitors. chicken DT40 Tdp1-/-;hTDP1 cells + 20 nM CPT, ATP luminescence, 48 h; note: % is set by controls: 0 for no effect and ±100 for the full control effect; nearly all actives have a fitted effect of over 55% in size
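Cell growth measured by CellTiter-Glo luminescence after a minimum 48 h, 37 C compound exposure with 20 nM CPT in Tdp1-knockout DT40 cells stably expressing hTDP1, seeded 400/well; qHTS titration format.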
HepG2 tox-1 – qHTS for Inhibitors of TGF-b: Cytotox Counterscreen. hit rate 0.76% among 410,000. HepG2 CAGA-GFP viability, ATP luminescence, 18 h. Potency, µM (series often up to 46.1 µM), inactives show at the top dose activity change, negative = cytotoxicity, usual class: cytotoxic
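CellTiter-Glo luminescence gave cytotoxicity after 18 hours at 37 degrees C. The cells were HepG2 CAGA-GFP in 1% FBS DMEM, stimulated with 500 pg/mL TGF-beta after compound addition. %Activity was normalised to no-cell wells (complete cell-killing) and DMSO (no toxicity), and curves were fitted and classified.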
TGFb SMAD3 inh – qHTS for Inhibitors of TGF-b; HepG2 CAGA-GFP TGF-b/SMAD3 reporter, GFP fluorescence, 18 h; TGF-beta stimulated, 500 pg/mL final; Potency, µM (top dose mostly 46.1 µM), inactives show at the top dose activity, negative = inhibition, hits mostly inhibitors; hit rate 1.2% among 410,000; AID 588855, 2011; note: % is set by controls: 0 for no effect and ±100 for the full control effect; nearly all actives have a fitted effect of over 65% in size
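Using HEPG2 CAGA-GFP reporter cells at 1000 cells/well, we pinned test compounds, stimulated with recombinant TGF-beta (500 pg/mL final) and measured total well GFP after 18 h.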
HT1080 IDH1KD tx – qHTS for induction of synthetic lethality in tumor cells producing 2HG: qHTS for the HT-1080-IDH1KD cell line. HT-1080 IDH1 knockdown viability, ATP luminescence, 48 h. Potency, µM (series often up to 46.1 µM), inactives show at the highest dose activity, negative = toxicity, hits mostly cytotoxic. hit rate 2% among 360,000. AID 686971, 2013;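 note: 0% = DMSO wells and -100% = cell-free medium wells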
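After a 2 h attachment period, IDH1KD HT-1080 cells took pin-transferred compound for 48 h at 37 °C; ATP-based luminescence after 10 min room-temperature reagent incubation reported viability.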
TGFb confirm – qHTS for Inhibitors of TGF-b: Confirmation of Cherry Picks; shares compounds with TGFb SMAD3 inh; HepG2 CAGA-GFP TGF-b reporter, GFP fluorescence, 18 h; cells stimulated with TGF-beta, 500 pg/mL; Potency, µM (series often up to 46.1 µM), without a hit: at the top dose activity, negative = inhibition, usual class: inhibitors; hit rate 63% among 1,600; AID 720534, 2013; note: % is set by controls: 0 for no effect and ±100 for the full control effect; nearly all actives have a fitted effect of over 65% in size
HepG2 tox-2 – qHTS for Inhibitors of TGF-b: Cytotox Counterscreen for Cherry Picks; shares compounds with TGFb SMAD3 inh; HepG2 CAGA-GFP viability, ATP luminescence, 18 h; cells stimulated with TGF-beta, 500 pg/mL; Potency, µM (titrated, usually from 46.1 µM), without a hit: at the top dose activity, negative = cytotoxicity, usual class: inhibitors; hit rate 27% among 1,600; AID 720535, 2013; note: % is set by controls: 0 for no effect and ±100 for the full control effect; nearly all actives have a fitted effect of over 70% in size
TGFb CCL64 inh – qHTS for Inhibitors of TGF-b: CCL64 Cells Orthogonal Assay for Cherry Picks | shares compounds with TGFb SMAD3 inh | CCL64 CAGA-GFP reporter, TGF-b stimulated, GFP fluorescence, 18 h | Potency, µM (series often up to 46.1 µM), for inactives: at the top dose activity, negative = inhibition, most hits filed as inhibitors | hit rate 41% among 1,600 | AID 720536, 2013; note: nearly all actives have a fitted effect of over 65% in size
TGFb COP inh – qHTS for Inhibitors of TGF-b: Hit Validation in HepG2 Cells using COP promoter; HepG2 COP-GFP TGF-b reporter, GFP fluorescence, 18 h; cells stimulated by added recombinant TGF-beta; hit rate 3% among 1,600; shares compounds with TGFb SMAD3 inh; Potency, µM (top dose mostly 46.1 µM), without a hit: at the highest dose activity, negative = inhibition, hits mostly inhibitors; note: nearly all actives have a fitted effect of over 70% in size
Numbers without * were called inactive. Rows were chosen to be rich in hits. Some 17% of all compounds tested hit in one or more screens of this group. Calls come from the whole dose curve; as a rule, active = well fitted curve in the direction sought with a large enough effect; inconclusive = small, poorly fitted or top-dose-only effect, or another doubt; inactive = no such curve, though single readings can be large; an effect the other way counts as inactive or inconclusive. Potency is the fitted concentration of half-maximal effect.

For CC1(C(=O)NCc2cccc3ccccc23)CCN1C(=O)C1(c2ccccc2)CCCC1 (stereo unspecified) the results were HT1080NT lethal inconclusive, TDP1 cell noCPT 21µM*, DT40 TDP1 CPT 23µM*, HepG2 tox-1 -6%, TGFb SMAD3 inh 13µM*, HT1080 IDH1KD tx inconclusive, TGFb confirm 13µM*, HepG2 tox-2 inconclusive, TGFb CCL64 inh inconclusive and TGFb COP inh 45%.
For COc1ccc(-n2cnc3ccccc32)cc1 the results were HT1080NT lethal -2%, TDP1 cell noCPT -21%, DT40 TDP1 CPT inconclusive, HepG2 tox-1 -4%, TGFb SMAD3 inh -22% and HT1080 IDH1KD tx -4%.
For O=C(c1[nH]c(C(F)(F)F)nc1-c1ccccc1)N1CCN(c2cccc(C(F)(F)F)n2)CC1 the results were HT1080NT lethal 1.3µM*, TDP1 cell noCPT 4.6µM*, DT40 TDP1 CPT 4.6µM*, HepG2 tox-1 -29%, TGFb SMAD3 inh 11µM*, HT1080 IDH1KD tx 1.8µM*, TGFb confirm 16µM*, HepG2 tox-2 -18%, TGFb CCL64 inh 13µM* and TGFb COP inh 0%.
`COc1ccc(-c2sc3ccccc3c2-c2ccc(OC)cc2F)cc1` gave HT1080NT lethal 12%, TDP1 cell noCPT inconclusive, DT40 TDP1 CPT 3% and HT1080 IDH1KD tx 7%.
For CCC1=C(OC(=O)N(CC)CC)N2C(=O)OC(=NCC3CC3)[C@]2(C)[C@H]2C1=CC[C@H]1C(=O)N(CC)C(=O)[C@H]12 the results were HT1080NT lethal 13%, TDP1 cell noCPT 3%, DT40 TDP1 CPT -6%, HepG2 tox-1 -1%, TGFb SMAD3 inh 9% and HT1080 IDH1KD tx 13%.
Screening CC(=O)Nc1ccc(CN2CCCN(C)CC2)cc1 returned HT1080NT lethal -1%, TDP1 cell noCPT -18%, DT40 TDP1 CPT 3%, HepG2 tox-1 7%, TGFb SMAD3 inh 22% and HT1080 IDH1KD tx -2%.
Cc1nc(NCCc2ccccc2)c(C#N)c(C)c1[N+](=O)[O-] was read as HT1080NT lethal -14%, TDP1 cell noCPT 4%, DT40 TDP1 CPT -3%, HepG2 tox-1 8%, TGFb SMAD3 inh 0% and HT1080 IDH1KD tx -17%.
`CC[C@]12c3[nH]c4ccc(Cl)cc4c3CCN1C(=O)[C@@H](CC(=O)NCc1cccc(C(F)(F)F)c1)C[C@@H]2C(=O)N1CCN(C(=O)C2CC2)CC1` gave HT1080NT lethal inconclusive, TDP1 cell noCPT inconclusive, DT40 TDP1 CPT inconclusive, HepG2 tox-1 -8%, TGFb SMAD3 inh 14µM*, HT1080 IDH1KD tx inconclusive, TGFb confirm -77%, HepG2 tox-2 inconclusive, TGFb CCL64 inh inconclusive and TGFb COP inh 61%.
`CCCc1cc2c(cc1NC(=O)c1ccco1)OCO2` gave HT1080NT lethal 1%, TDP1 cell noCPT 4%, DT40 TDP1 CPT 3%, HepG2 tox-1 6%, TGFb SMAD3 inh inconclusive, HT1080 IDH1KD tx -4%, TGFb confirm -27%, HepG2 tox-2 2%, TGFb CCL64 inh 0% and TGFb COP inh -2%.
Screening CN(C)C(=O)c1ccc(-c2cc3onc(-c4ccccc4)c3c(=O)n2C)cc1 returned HT1080NT lethal 1%, TDP1 cell noCPT 16µM*, DT40 TDP1 CPT inconclusive, HepG2 tox-1 -23%, TGFb SMAD3 inh inconclusive, HT1080 IDH1KD tx 4%, TGFb confirm -6%, HepG2 tox-2 -21%, TGFb CCL64 inh -7% and TGFb COP inh 1%.
`Cc1ccsc1/C=N/NC(=O)c1cc(-c2ccncc2)nc2ccccc12` gave HT1080NT lethal inconclusive, TDP1 cell noCPT 0.58µM*, DT40 TDP1 CPT 0.58µM*, HepG2 tox-1 -14%, TGFb SMAD3 inh inconclusive, HT1080 IDH1KD tx 0.92µM*, TGFb confirm -71%, HepG2 tox-2 -27%, TGFb CCL64 inh 6.5µM* and TGFb COP inh -16%.
CN(C)C(=O)CCc1ccc2c3c([nH]c2c1)[C@]1(C)[C@@H](C(=O)N2CCOCC2)C[C@H](CC(=O)NCc2ccco2)C(=O)N1CC3 was read as HT1080NT lethal 4%, TDP1 cell noCPT -13%, DT40 TDP1 CPT -11%, HepG2 tox-1 0%, TGFb SMAD3 inh -2% and HT1080 IDH1KD tx 7%.
Oc1ccc(C[C@H]2CNC(=S)N2C[C@H]2CCCN2C[C@H](Cc2ccccc2)N2C[C@H](Cc3ccc(O)cc3)N(CCc3ccccc3)C2=S)cc1 was read as HT1080NT lethal 15µM*, TDP1 cell noCPT 4.1µM*, DT40 TDP1 CPT 7.3µM*, HepG2 tox-1 2%, TGFb SMAD3 inh 7.1µM*, HT1080 IDH1KD tx 18µM*, TGFb confirm 6.5µM*, HepG2 tox-2 inconclusive, TGFb CCL64 inh 3.7µM* and TGFb COP inh 48%.
Screening CCN(Cc1ccccc1)Cc1c(O)ccc2c(=O)c(-c3ccccc3)c(C(F)(F)F)oc12 returned TDP1 cell noCPT inconclusive, DT40 TDP1 CPT inconclusive, HepG2 tox-1 -22% and TGFb SMAD3 inh inconclusive.
